Drawing on PubChem BioAssay AID1479 (National Center for Advancing Translational Sciences (NCATS), 2009), this text covers Potency for 61 compounds.

Several values for one entry are separate records, joined by “and”; a condition that tells them apart may be missing. Equal values may be shown once. Hit rate of the full screen: of about 280,000 compounds, about 820 (0.29%) were called active. Where a call stands in place of a potency, no number is given. Not shown: some 1% with an inconclusive outcome. Calls come from the whole dose curve; as a rule, active = well fitted curve in either direction with a large enough effect; inconclusive = small, poorly fitted or top-dose-only effect; inactive = flat fitted curve, though single readings scatter. For the sample, actives were picked, then their nearest neighbours and some compounds at random. Where a structure was tested more than once in an assay, its records may differ in their call.
Potency is the fitted concentration of half-maximal effect; tags give direction and shape of the fitted curve or compound fluorescence and quenching.

The test is described as follows: Total Fluorescence Counterscreen for Inhibitors of the Interaction of Thyroid Hormone Receptor and Steroid Receptor Coregulator 2. Conditions: TRb/SRC2 Texas Red total fluorescence interference; series mostly up to 106 µM. In outline: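 Human TRβ ligand-binding domain (0.6 uM) and Texas Red SRC2 peptide (20 nM) in Tris buffer with 1 uM T3 and 5% DMSO were incubated with pinned compound for 5 hr at ambient temperature. Total fluorescence was computed as S + 2P (555/632 nm).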
As to `COc1cc(C(=O)NCC(c2ccc(Cl)cc2)N2CCOCC2)cc(OC)c1OC` (stereo unspecified), the Potency result was “inactive”.
On to `CCN(CC)c1nn2c(=O)c(C(=O)NCCc3ccccc3)cnc2s1`, for which the Potency entry was “inactive”.
Regarding `Cc1cccc(-n2ccnc2SCC(=O)Nc2cccc3ccccc23)c1C`, the Potency entry was “inactive”.
Consider `COc1ccccc1NC(=O)CSc1oc(-c2ccco2)nc1S(=O)(=O)c1ccc(Br)cc1`, for which the Potency result was “inactive”.
Regarding `CC(C)(C)OC(=O)N1CCC(c2c(C(=O)Nc3ccc4c(c3)OCO4)cnn2-c2ccccc2)CC1`, the Potency result is “inactive”.
Take `CC1CN(C(=O)N2CCC(C(=O)NCc3ccco3)CC2)c2cc(Cl)ccc2O1` (stereo unspecified): the Potency result is “inactive”.
As to `CN(C(=O)CSc1nnc(NC(=O)Nc2ccccc2)s1)c1ccccc1`, the Potency result was “inactive”.
In the case of `O=C(NCC(c1ccc(Cl)cc1)N1CCOCC1)c1ccccc1F` (stereo unspecified), the Potency result was “inactive”.
In the case of `N#C/C(=C/c1ccc(N2CCOCC2)o1)C(=O)N1CCOCC1`, the Potency was 44.7 µM [fluorescent] (active).
For `O=C(Nc1ccc(OC(F)(F)F)cc1)c1cc2c(=O)n3ccccc3nc2s1`, the Potency entry was “inactive”.
Regarding `O=C(/C=C/Nc1ccccc1OC(F)(F)F)C(F)(F)F`, the Potency entry is “inactive”.
As for `COc1ccc2c(c1)C=CC1(O2)N(CCO)c2ccccc2C1(C)C` (stereo unspecified), the Potency was 50.1 µM [fluorescent] (active).
With `O=C(Oc1ccc([N+](=O)[O-])cc1)c1ccc(Cl)c(S(=O)(=O)N2CCCCC2)c1`, the Potency is 0.316 µM [quencher] (active).
The result for `CCOC(=O)c1ccc2c(c1)N(Cc1cccc(OC)c1)C(=O)c1ccccc1S2(=O)=O` reads “inactive”; that for `O=C(Nc1ccc2c(c1)OCO2)c1ccc(N2C(=O)c3ccccc3C2=O)cc1`, 0.0079 µM [quencher] (active).
As for `CCCC/C=C/CCCCO`, the Potency result is “inactive”.
Turning to `COc1ccc2c(c1)C(SCC(=O)NCc1ccccc1)CC(C)(C)O2` (stereo unspecified), the Potency entry is “inactive”.
As for `CCOC(=O)c1ccc(NC(=O)CCS(=O)(=O)c2ccc3c(c2)oc(=O)n3C)cc1`, the Potency result is “inactive”.
On to `COc1cccc(CC2(CO)CCCN(CC3=Cc4cc(OC)ccc4OC3)C2)c1` (stereo unspecified), for which the Potency result was “inactive”.
In the case of `COc1ccc(-c2nn(CC(=O)Nc3ccccc3F)c3c2cnc2ccc(F)cc23)cc1`, the Potency entry is “inactive”.
Consider `COC(=O)c1ccc(CSc2nncn2C)cc1`, for which the Potency result is “inactive”.
`CCCn1c2ccccc2c2cnn(CC(=O)N(C)c3ccccc3CC)c(=O)c21`: the Potency entry is “inactive”.
For `COc1ccc(N2CCN(c3nc(-c4ccccc4F)nc4ccccc34)CC2)cc1`, the Potency entry was “inactive”.
Take `CC(Sc1oc(-c2ccco2)nc1S(=O)(=O)c1ccc(Br)cc1)c1ccccc1` (stereo unspecified): the Potency result is “inactive”.
Consider `COc1ccc(C)cc1N(CC(=O)N1CCC(C)CC1)S(=O)(=O)c1ccc(C)cc1`, for which the Potency result is “inactive”.
Turning to `CCOc1cc(NC(=O)c2ccco2)c(OCC)cc1NC(=O)COc1ccccc1`, the Potency result was “inactive”.
Turning to `Cn1c(=O)n(C)c2cc(C(=O)Nc3ccc4c(c3)OCO4)ccc21`, the Potency entry was “inactive”.
Consider `Cc1ccc(NC(=O)c2ccc(CN3CC(=O)N4CCCCC4C3=O)cc2)c(Cl)c1` (stereo unspecified), for which the Potency was 70.8 µM [quencher] (active).
On to `CCCOc1ccc(N/C=C/C(=O)C(C)(C)C)cc1`, for which the Potency entry is “inactive”.
For the compound `CCOC(=O)c1ccc(NC(=O)CCS(=O)(=O)c2ccc(C)cc2)cc1`, the Potency entry is “inactive”.
Consider `CCC(C(=O)NCc1ccc(OC)cc1)n1nc(C)n2c(cc3occc32)c1=O` (stereo unspecified), for which the Potency entry is “inactive”.
Regarding `Cn1c(SCC(=O)N2CCCc3ccccc32)ncc(C(=O)Nc2ccc(F)cc2)c1=O`, the Potency result is “inactive”.
The same measure for `Cn1c(C(=O)Nc2cccc(C(F)(F)F)c2)cc2c(=O)n3ccccc3nc21`: 44.7 µM [quencher] (active); for `Cn1c(=O)c2c(ncn2CC(=O)Nc2cccc(C(F)(F)F)c2)n(C)c1=O`: “inactive”.
For the compound `Cc1nn(-c2ccc(F)cc2)c(-n2cccc2)c1C(=O)N1CCN(c2ccccc2)CC1`, the Potency entry was “inactive”.
Regarding `O=C(NCCc1ccccc1)c1ccc2c(c1)N(Cc1ccccc1)C(=O)c1ccccc1S2(=O)=O`, the Potency result was “inactive”.
Take `Cc1cccc(Cc2c(C)nc3nc(SCc4ccccc4Cl)nn3c2C)c1`: the Potency entry was “inactive”.
Consider `COc1ccccc1CNC(=O)c1ccccc1NC(=O)c1nsc2ccccc12`, for which the Potency entry is “inactive”.
In the case of `CCCC(=O)Nc1ccc(NC(=O)c2sc3ccccc3c2Cl)cc1`, the Potency was 1.26 µM [quencher] (active).
For `CCc1cnc2c(c1SCC(=O)N1CCC(C)CC1)c(=O)n(C)c(=O)n2C`, the Potency entry was “inactive”.
Take `COC(=O)c1ccc(CSc2nncn2N)cc1`: the Potency result is “inactive”.
For the compound `CCOc1ccc2nc(N3CCC(C(=O)Nc4cc(C)ccc4C)CC3)sc2c1`, the Potency entry is “inactive”.
With `Cc1ccccc1-c1nc2scc(CCNC(=O)C(=O)Nc3ccc(F)cc3F)n2n1`, the Potency entry was “inactive”.
In the case of `CCOc1ccc(CCNC(=O)C(CC)n2nc(C)n3c(cc4sccc43)c2=O)cc1OCC` (stereo unspecified), the Potency entry is “inactive”.
As to `O=C(NCCc1ccccc1)c1cnc2sc(N3CCCC3)nn2c1=O`, the Potency result was “inactive”.
As to `Oc1c(Cl)cc(Cl)c(Cl)c1Cc1c(O)c(Cl)cc(Cl)c1Cl`, the Potency result is “inactive and 44.7 µM [quencher] (active)”.
For `CCN(C(=O)Cn1cc(S(=O)(=O)N2CCN(c3ccccc3F)CC2)c2ccccc2c1=O)c1ccc(C)c(C)c1`, the Potency entry is “inactive”.
Regarding `CCCSc1ncc(Cl)c(C(=O)Nc2sc3c(c2C(=O)NCCOC)CCCC3)n1`, the Potency is 0.1 µM [quencher] (active).
The same measure for `CCOC(=O)c1ccc(NC(=O)CC2C(=O)N(c3cccc(OC)c3)C(=O)N2C2CCCCC2)cc1` (stereo unspecified): “inactive”.
The same measure for `Cc1ccccc1C(=O)Nc1nnc(S(=O)(=O)N(C)c2ccc(Cl)cc2)s1`: 31.6 µM [quencher] (active); for `O=C(Nc1ccc(N2CCOCC2)cc1)c1ccc2c(c1)OCO2`: “inactive”; for `Cc1cccc(C(C)C)c1NC(=O)C(NS(=O)(=O)c1cccc2nsnc12)c1ccccc1` (stereo unspecified): “inactive”.
On to `CCOc1ccc2nc(C(=O)N3CCCC(C)C3)sc2c1` (stereo unspecified), for which the Potency result was “inactive”.
The result for `Cc1cc(C)c(N)c(Cl)c1` reads “inactive”; that for `O=S(=O)(c1ccc(C2CCCCC2)cc1)N1CCN(c2ccc(Cl)c(Cl)c2)CC1`, “inactive”; that for `COc1ccccc1CNC(=O)Cn1nc(C)c2nn(-c3ccc(Cl)cc3)c(C)c2c1=O`, “inactive”.
The result for `c1ccc(CNc2ncnc3[nH]ncc23)cc1` reads “inactive”; that for `O=C(CCn1c(=O)oc2ccccc21)Nc1ccon1`, “inactive”; that for `CCOc1cc(NC(=S)NCc2ccco2)c(OCC)cc1NC(=O)c1ccco1`, “inactive”.
For the compound `CCOc1ccccc1CNC(=O)C1CCCN(S(=O)(=O)c2ccc3c(ccn3C)c2)C1` (stereo unspecified), the Potency entry was “inactive”.
The same measure for `Oc1ccc(O)c2c(O)cccc12`: 28.2 µM [quencher] (active).
